Data reported in PMC13494018.

B1: design_609_7ee6ce64-4629-41e8-bcb4-ba0da017284d_187_dldesign_0_cycle1_af2pred (protein)
chain: AEAEKAKAEEAAKVAEEKIKKVEKLDPKKAEELRKKLKEAMAKPDAYKAVAKVSHDAYEALAEAEWEKRK
B2: design_608_fd41b8f9-4da9-4c78-93ec-aaa316ed4933_2160_dldesign_0_cycle1_af2pred (protein)
chain: MEEKAKKYLEAAKKAKKYAEYAAKIDKEAAEKAKEAAKLLEEAAKLYLEGADEEEIEKASKKAAEKLGEARFEYNVVKQKEKRK
B3: design_609_7ee6ce64-4629-41e8-bcb4-ba0da017284d_287_dldesign_0_cycle1_af2pred (protein)
chain: MLKEEAKKVAEKGKKEGKYEEAIKELSEIAAKAYELAAEKLLDKETKEEGEKYREAARLARELGKELEKAA
B4: design_608_fd41b8f9-4da9-4c78-93ec-aaa316ed4933_2243_dldesign_0_cycle1_af2pred (protein)
chain: DEAKKEAAKAAQKAYEAIAEAEQAIRSGNAEELKKAAEEAKKAAKEAEKAAKKSKDKEVKEELKRVAKKAKEAAKKAKEAAKKLEA
B5: design_609_7ee6ce64-4629-41e8-bcb4-ba0da017284d_741_dldesign_0_cycle1_af2pred (protein)
chain: EKELAEEVIKKIKEKAEKAIKEGVSREEAEKVIKEIEELATKASWEAPEYAKELNRAAKEEKKKIKKAVEEREA
B6: design_608_fd41b8f9-4da9-4c78-93ec-aaa316ed4933_2275_dldesign_0_cycle1_af2pred (protein)
chain: MEKVKEEAEKLREEAEKAAKAGDVKAVSEAAHKLAELAAEAERESEEAGKVAREALRELREEAKAALAKRAAAAAA
B7: design_609_7ee6ce64-4629-41e8-bcb4-ba0da017284d_519_dldesign_0_cycle1_af2pred (protein)
chain: SEEAERELTLAKGYAELAKELAEQGPKAAKSAVKDAEKEAKEAEKIDPEVGKKAKELAEEAKKYVEEKEK
B8: design_608_fd41b8f9-4da9-4c78-93ec-aaa316ed4933_2179_dldesign_0_cycle1_af2pred (protein)
chain: MKEEEAKKAIEEAKKAIKEAREVGKELAKKDPSKKAFVDEAAKKLHELREKLAEAESLLKKDPEKAKKLAEEVKKKAKEIKKELEKA
B9: design_609_7ee6ce64-4629-41e8-bcb4-ba0da017284d_97_dldesign_0_cycle1_af2pred (protein)
chain: NKLEEAKKAVKKLKELAKKAKEVAKDLKKTEELVKKAEEEYKKAIKLAREAAKEGDEETKKEAKKLAEEAHEAYNEALLALVKARE
B10: design_609_7ee6ce64-4629-41e8-bcb4-ba0da017284d_842_dldesign_0_cycle1_af2pred (protein)
chain: SMREEELEADRKKVDEGAKELKKLGEEAAKKAKTWEEFVKGHKELREKAKEVVDAALPEVKPYAEKAASKVVHDARQKGAENVQKQK
B11: design_608_fd41b8f9-4da9-4c78-93ec-aaa316ed4933_2397_dldesign_0_cycle1_af2pred (protein)
chain: RDKLLMYVAAVRGAARIAKDDPEKGKEALEIETEELVEVMAKASEEEAAEAKELAVAAAAEVDPEIAEWVRKFIEEKLKEKR
B12: design_608_fd41b8f9-4da9-4c78-93ec-aaa316ed4933_2496_dldesign_0_cycle1_af2pred (protein)
chain: EEEVREEAERIRERAKEIAEKAKKLAEEAEKDPSKAKEAEEKSRKLAEELRELGERARELGDEEAARAAAEAAAVAHEARAEAYAIAN
B13: design_608_fd41b8f9-4da9-4c78-93ec-aaa316ed4933_2208_dldesign_0_cycle1_af2pred (protein)
chain: AAAAAAKAKALADAAKKAAKEYVKYAKEEDPEKGRKLLYEDMKKAYALAKADPALAPAAKEIAKIAQEAFQEIADIIGEKK
B14: design_608_fd41b8f9-4da9-4c78-93ec-aaa316ed4933_2418_dldesign_0_cycle1_af2pred (protein)
chain: NKLLKEAIEALKKGIEAAKKGDLMEAQAYFTEARFYAEKYAKENPEYKEKAEKAAELAKEAIKTNGTPEAIKLAEEARKLLEEI
B15: design_608_fd41b8f9-4da9-4c78-93ec-aaa316ed4933_2334_dldesign_0_cycle1_af2pred (protein)
chain: MTPEEKQEMVKQAVELVKNAKGAFDALEAADLIIEAYEKDPEAGKQAIEAAKAEAEKKIKENPLLGKTALRMIENAEIAMKNLE
B16: design_609_7ee6ce64-4629-41e8-bcb4-ba0da017284d_478_dldesign_0_cycle1_af2pred (protein)
chain: DAVKKAAEEAAKEAAKHPKGEKIAKAIEKGAEVAIKNSDKSFSQAAGDGASTIISLLGKEAGVDAIEAQDYADYWLDLVEKNS
B17: design_608_fd41b8f9-4da9-4c78-93ec-aaa316ed4933_2202_dldesign_0_cycle1_af2pred (protein)
chain: DEYLKEAEKVYKETKKVIEEAKKKEKEEALKEIAKATQEATMKLTELAAEAAREGDKETAEKIRELRRELIEYATKVAEEVKAK
B18: design_609_7ee6ce64-4629-41e8-bcb4-ba0da017284d_81_dldesign_0_cycle1_af2pred (protein)
chain: SKALADALRAAQRALRALGRRAAALDPALAAEVTAALFAVYDQSTAEAAKAAADAAVAAATARIAALEAAA
B19: design_608_fd41b8f9-4da9-4c78-93ec-aaa316ed4933_2434_dldesign_0_cycle1_af2pred (protein)
chain: AAEEAIKKAKKIVEEAVKIMEEAGKKNPEYKEEFEKKNKKIKELLKEAEKLVKEGKKEEGIKTAVKAAHEAREAKAEAEWILRRN
B20: design_609_7ee6ce64-4629-41e8-bcb4-ba0da017284d_21_dldesign_0_cycle1_af2pred (protein)
chain: SLEEELNKKKTEELIEEGIKALKEYAEKGKLEEGKAIASKKVQEAFDLGYEEGREAARKVREAYDKLAKEIEKKKA
B21: design_609_7ee6ce64-4629-41e8-bcb4-ba0da017284d_730_dldesign_0_cycle1_af2pred (protein)
chain: SEQAKEELEKQEKVKEVAKKVRKALKELEEAGDEEAKKEAEKLRKEASEARLLAADDPEKGLEEMKKVLEKAEKKLKEVKAKL
B22: design_609_7ee6ce64-4629-41e8-bcb4-ba0da017284d_401_dldesign_0_cycle1_af2pred (protein)
chain: AIEELIKKGKERGEKAAKRVKEGTMTPEAAKDIFKNIIKELAKAGGEEEGKKIALEGADLLAEADPEFGKKFKKEVEKE
B23: design_608_fd41b8f9-4da9-4c78-93ec-aaa316ed4933_2353_dldesign_0_cycle1_af2pred (protein)
chain: SNKEEADLLRELARAAKAAGAALAALAAADPSEAARAAALKAEFSQALFDAADGKLNEAEIKAIIARMEAVAAAA
B24: design_609_7ee6ce64-4629-41e8-bcb4-ba0da017284d_830_dldesign_0_cycle1_af2pred (protein)
chain: MESLKETFEKMAKLVKKFAEYLEKLDPEAGKKTLEILKKGEEAKTPSEAISLVLRAAVYGAKELGKYDKELALEKLEKVFDL
B25: design_609_7ee6ce64-4629-41e8-bcb4-ba0da017284d_739_dldesign_0_cycle1_af2pred (protein)
chain: SEASKAAAEAYEKLAETEYLAKKAKESNAEEAEKYAKEAKEAAKEAIEAAKKAAELAPEGAPLMKKVEEKAKKAAEEAEKYAKKKK
B26: design_609_7ee6ce64-4629-41e8-bcb4-ba0da017284d_123_dldesign_0_cycle1_af2pred (protein)
chain: GAKAVAAAAHDGYQAIAEASKDAEELKKAEEAGLKAVEETGKATGDTATAKAAKERLKRYADRELKKSKKKEEEKKKKLLE
B27: design_609_7ee6ce64-4629-41e8-bcb4-ba0da017284d_367_dldesign_0_cycle1_af2pred (protein)
chain: KRKEEQLEKLKKLAEELEKKAKEYEKDKNFKEVAKAYKEAAKKLKEAAKTGDSKVAHEARQKAAEAEWLEKKAK
B28: design_609_7ee6ce64-4629-41e8-bcb4-ba0da017284d_665_dldesign_0_cycle1_af2pred (protein)
chain: MDEEKLKMAEEEMKEGEKYAKAAKAALKKGDAKKAATLASEALASYNAAAHLYELAGDKEKAKKALEEGKKVVEEVGAAVKA
B29: design_609_7ee6ce64-4629-41e8-bcb4-ba0da017284d_738_dldesign_0_cycle1_af2pred (protein)
chain: MEEALARIDAALKRAKELAKEAEKAGDKKAAAEMESAIAFAEQQRENALKGSPEYAKKAAEAAEAYTDRKIKRAEEIRKKK
B30: design_609_7ee6ce64-4629-41e8-bcb4-ba0da017284d_297_dldesign_0_cycle1_af2pred (protein)
chain: SPEEMIKKGKELVEKRLEKAKKTAEEKTPEEAKREAEAAVAFAEGVAEALAKHPEAAAAGEALLKETKEEAEKIIKKAKE
B31: design_608_fd41b8f9-4da9-4c78-93ec-aaa316ed4933_2157_dldesign_0_cycle1_af2pred (protein)
chain: SELEEEIKKLAKELNEAIMKLADLASPEETREAAKKALEAKKLAKEDPEKGLEKLKEALKETKKLLEKAEKEN
B32: design_609_7ee6ce64-4629-41e8-bcb4-ba0da017284d_91_dldesign_0_cycle1_af2pred (protein)
chain: SDLENNKKALQYAEAAAEAAEFGSLKAAQGLLKKAAELATDEETKKLLLEAAEKEDLKELLKLAKEAAKKLKKNVE
B33: design_608_fd41b8f9-4da9-4c78-93ec-aaa316ed4933_1926_dldesign_0_cycle1_af2pred (protein)
chain: DAEEEAKKLKEEAEKKLKEIKQMAKDGTATVEEIEKERKEGIEALKKAAKLVPEKKEEYAKLAEEIVEAYSDAYYESLKKERE
B34: design_609_7ee6ce64-4629-41e8-bcb4-ba0da017284d_143_dldesign_0_cycle1_af2pred (protein)
chain: EEEKKELLESESYAIQAAHAVAAKDPATAEEAKEAFEYVALVGVEKARELLEKAKTDAESLKAAVAEAKELAKEVKKKLE
B35: design_609_7ee6ce64-4629-41e8-bcb4-ba0da017284d_829_dldesign_0_cycle1_af2pred (protein)
chain: LEEELKKAIEEAKKAVKELKEAAKKRPLTPEEIAKLVTKVSNELGKVRFLSAEALVNKKYEKVGEEGRKAAKEIREEAKEAIKLSKEK
B36: design_608_fd41b8f9-4da9-4c78-93ec-aaa316ed4933_1996_dldesign_0_cycle1_af2pred (protein)
chain: AEKAKELREQAEKLREEARKYAEYAPPEVVHELYQAAAESISYFNLAEKGEATEEQIKEGEEAFKKLKELTEEIKERAKKAEEEA
B37: design_609_7ee6ce64-4629-41e8-bcb4-ba0da017284d_654_dldesign_0_cycle1_af2pred (protein)
chain: AAAEQAKLKAEAKALMAAMKAAGKAGDVAAVEAAAKAALAKAKELAKIDPALGSKLAAEIHETRAEALSTARKTREEKKKEEELKK
B38: design_609_7ee6ce64-4629-41e8-bcb4-ba0da017284d_250_dldesign_0_cycle1_af2pred (protein)
chain: MEEVKKKAEKALKEAKAALKEAKALGNEEAIKAAEQAIKFAKKALEYAEKGDLNGAEAYLEAAKHALKVAKDAIKAAKKAA

What follows are binders tested against VTCN1, Q7Z7D3.
Chain of VTCN1, Q7Z7D3 (Q7Z7D3 whole entry): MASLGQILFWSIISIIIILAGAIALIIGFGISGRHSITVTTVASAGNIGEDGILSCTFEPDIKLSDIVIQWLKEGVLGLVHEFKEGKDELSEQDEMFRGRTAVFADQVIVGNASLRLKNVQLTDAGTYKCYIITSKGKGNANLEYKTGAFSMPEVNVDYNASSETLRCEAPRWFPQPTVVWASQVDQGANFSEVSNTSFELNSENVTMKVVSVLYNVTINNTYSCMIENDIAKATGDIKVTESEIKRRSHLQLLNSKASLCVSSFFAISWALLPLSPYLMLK

Binding in a display sort, inactive:
B1 not found, B2 not found, B3 not found, B4 not found, B5 not found, B6 not found, B7 not found, B8 not found, B9 not found, B10 not found, B11 not found, B12 not found, B13 not found, B14 not found, B15 not found, B16 not found, B17 not found, B18 not found, B19 not found, B20 not found, B21 not found, B22 not found, B23 not found, B24 not found, B25 not found, B26 not found, B27 not found, B28 not found, B29 not found, B30 not found, B31 not found, B32 not found, B33 not found, B34 not found, B35 not found, B36 not found, B37 not found, B38 not found
